Test results from PubChem BioAssay AID1159580 (chemical genetic matrix, 2015).
The campaign covered roughly 5,500 compounds. About 2,000 (36%) were called active. About 18% were inconclusive and are not listed. Rule as the data show it: active = normalized growth mostly below about 0.91 (no sharp cut-off); inconclusive = no clear call, values can overlap the other calls; inactive = mostly above about 0.92. This is one part of the list.

Experiment: chemical genetic growth profiling, strain panel (AID 1159580);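 also: tested at 20 µM; growth read once vehicle control cultures reached saturation at 30 °C; 1 = growth at the plate median or of vehicle wells; lower values mean less growth of the strain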
Details: growth OD

Measured: normalized growth

COc1ccc(CCC(=O)c2c(O)cc(O[C@@H]3O[C@H](CO)C(O)[C@H](O)C3O[C@@H]3O[C@@H](C)[C@H](O)[C@@H](O)[C@H]3O)cc2O)cc1O (some centres not stated)
inactive: S. cerevisiae deletion strains, locus YJR075W, strain HOC1, active compounds read low 0.996 | S. cerevisiae deletion strains, locus YKL009W, strain mrt4, active compounds read low 1 | S. cerevisiae deletion strains, locus YKL068W, active compounds read low 0.972 | S. cerevisiae deletion strains, locus YKL085W, strain MDH1 (second series), active compounds read low 0.982 | S. cerevisiae deletion strains, locus YKL085W, strain MDH1, active compounds read low 0.982 | S. cerevisiae deletion strains, locus YKL160W, strain elf1, active compounds read low 1 | S. cerevisiae deletion strains, locus YKL190W, strain CNB1, active compounds read low 0.999 | S. cerevisiae deletion strains, locus YKR001C, strain vps1, active compounds read low 0.989 | S. cerevisiae deletion strains, locus YKR026C, strain gcn3, active compounds read low 1.02 | S. cerevisiae deletion strains, locus YKR091W, strain srl3, active compounds read low 1.01 | S. cerevisiae deletion strains, locus YLL001W, strain dnm1, active compounds read low 1 | S. cerevisiae deletion strains, locus YLL026W, active compounds read low 1.02 | S. cerevisiae deletion strains, locus YLL041C, strain sdh2, active compounds read low 1.02 | S. cerevisiae deletion strains, locus YLR027C, strain aat2, active compounds read low 1 | S. cerevisiae deletion strains, locus YLR039C, strain RIC1, active compounds read low 0.982 | S. cerevisiae deletion strains, locus YLR058C, strain SHM2, active compounds read low 1 | S. cerevisiae deletion strains, locus YLR102C, strain apc9, active compounds read low 0.973 | S. cerevisiae deletion strains, locus YLR113W, strain HOG1, active compounds read low 0.98 | S. cerevisiae deletion strains, locus YLR221C, strain rsa3, active compounds read low 1.04 | S. cerevisiae deletion strains, locus YLR258W, strain gsy2, active compounds read low 1.04 | S. cerevisiae deletion strains, locus YLR262C, strain YPT6 (second series), active compounds read low 1.05 | S. cerevisiae deletion strains, locus YLR262C, strain YPT6, active compounds read low 0.97 | S. cerevisiae deletion strains, locus YLR268W, strain sec22, active compounds read low 0.95 | S. cerevisiae deletion strains, locus YLR320W, strain mms22, active compounds read low 1.06 | S. cerevisiae deletion strains, locus YLR330W, strain CHS5, active compounds read low 0.993 | S. cerevisiae deletion strains, locus YLR342W, strain FKS1 (second series), active compounds read low 1.06 | S. cerevisiae deletion strains, locus YLR342W, strain FKS1, active compounds read low 1.02 | S. cerevisiae deletion strains, locus YLR357W, strain rsc2, active compounds read low 1.01 | S. cerevisiae deletion strains, locus YLR370C, strain arc18, active compounds read low 1.01 | S. cerevisiae deletion strains, locus YLR371W, strain rom2, active compounds read low 0.983 | S. cerevisiae deletion strains, locus YLR384C, strain iki3, active compounds read low 1.04 | S. cerevisiae deletion strains, locus YLR418C, strain cdc73, active compounds read low 0.985 | S. cerevisiae deletion strains, locus YML016C, strain PPZ1, active compounds read low 1.01 | S. cerevisiae deletion strains, locus YML032C, strain rad52, active compounds read low 0.966 | S. cerevisiae deletion strains, locus YML120C, strain ndi1, active compounds read low 1.01 | S. cerevisiae deletion strains, locus YML124C, strain tub3, active compounds read low 0.984 | S. cerevisiae deletion strains, locus YMR058W, strain fet3, active compounds read low 1.03 | S. cerevisiae deletion strains, locus YMR078C, strain ctf18, active compounds read low 0.989 | S. cerevisiae deletion strains, locus YMR125W, strain sto1, active compounds read low 1.01 | S. cerevisiae deletion strains, locus YMR129W, active compounds read low 1.02 | S. cerevisiae deletion strains, locus YMR205C, strain PFK2, active compounds read low 1.02 | S. cerevisiae deletion strains, locus YMR223W, strain ubp8, active compounds read low 1.01 | S. cerevisiae deletion strains, locus YMR231W, strain pep5, active compounds read low 0.995 | S. cerevisiae deletion strains, locus YMR263W, strain SAP30, active compounds read low 0.989 | S. cerevisiae deletion strains, locus YMR307W, strain GAS1, active compounds read low 1.04 | S. cerevisiae deletion strains, locus YNL067W, strain RPL9B, active compounds read low 0.989 | S. cerevisiae deletion strains, locus YNL071W, strain lat1, active compounds read low 1.01 | S. cerevisiae deletion strains, locus YNL128W, strain TEP1, active compounds read low 0.989 | S. cerevisiae deletion strains, locus YNL153C, strain GIM3, active compounds read low 0.988 | S. cerevisiae deletion strains, locus YNL183C, strain NPR1, active compounds read low 0.899 | S. cerevisiae deletion strains, locus YNL209W, strain ssb2, active compounds read low 1.01 | S. cerevisiae deletion strains, locus YNL233W, strain BNI4, active compounds read low 0.994 | S. cerevisiae deletion strains, locus YNL248C, strain rpa49, active compounds read low 1.04 | S. cerevisiae deletion strains, locus YNL250W, strain rad50, active compounds read low 0.979 | S. cerevisiae deletion strains, locus YNL271C, strain bni1, active compounds read low 0.981 | S. cerevisiae deletion strains, locus YNL298W, strain CLA4, active compounds read low 0.984 | S. cerevisiae deletion strains, locus YNL307C, strain MCK1, active compounds read low 0.993 | S. cerevisiae deletion strains, locus YNL322C, strain KRE1 (second series), active compounds read low 1.01 | S. cerevisiae deletion strains, locus YNL322C, strain KRE1, active compounds read low 0.993 | S. cerevisiae deletion strains, locus YNR049C, strain mso1, active compounds read low 1.02 | S. cerevisiae deletion strains, locus YNR052C, strain pop2, active compounds read low 0.993 | S. cerevisiae deletion strains, locus YOL006C, strain TOP1, active compounds read low 0.929 | S. cerevisiae deletion strains, locus YOL012C, strain htz1 1.02 | S. cerevisiae deletion strains, locus YOL147C, strain pex11, active compounds read low 0.989 | S. cerevisiae deletion strains, locus YOR001W, strain rrp6, active compounds read low 1.05 | S. cerevisiae deletion strains, locus YOR061W, strain CKA2, active compounds read low 0.999 | S. cerevisiae deletion strains, locus YOR069W, strain VPS5, active compounds read low 1 | S. cerevisiae deletion strains, locus YOR070C, strain gyp1, active compounds read low 1 | S. cerevisiae deletion strains, locus YOR080W, strain dia2, active compounds read low 1.03 | S. cerevisiae deletion strains, locus YOR083W, strain WHI5, active compounds read low 1 | S. cerevisiae deletion strains, locus YOR106W, strain vam3, active compounds read low 0.992 | S. cerevisiae deletion strains, locus YOR136W, strain idh2, active compounds read low 0.99 | S. cerevisiae deletion strains, locus YOR144C, strain elg1, active compounds read low 0.977 | S. cerevisiae deletion strains, locus YOR184W, strain ser1, active compounds read low 0.985 | S. cerevisiae deletion strains, locus YOR231W, strain MKK1, active compounds read low 0.97 | S. cerevisiae deletion strains, locus YOR265W, strain rbl2, active compounds read low 1.02 | S. cerevisiae deletion strains, locus YOR270C, strain vph1, active compounds read low 1.07 | S. cerevisiae deletion strains, locus YOR290C, strain snf2, active compounds read low 0.965 | S. cerevisiae deletion strains, locus YOR316C, strain cot1, active compounds read low 0.967 | S. cerevisiae deletion strains, locus YPL051W, strain arl3, active compounds read low 1.02 | S. cerevisiae deletion strains, locus YPL055C, strain LGE1, active compounds read low 0.982 | S. cerevisiae deletion strains, locus YPL078C, strain atp4, active compounds read low 0.989 | S. cerevisiae deletion strains, locus YPL106C, strain sse1, active compounds read low 1.02 | S. cerevisiae deletion strains, locus YPL240C, strain hsp82, active compounds read low 1.02 | S. cerevisiae deletion strains, locus YPL241C, strain CIN2, active compounds read low 0.993 | S. cerevisiae deletion strains, locus YPL256C, strain CLN2, active compounds read low 0.962 | S. cerevisiae deletion strains, locus YPR119W, strain clb2, active compounds read low 0.975 | S. cerevisiae deletion strains, locus YPR141C, strain kar3, active compounds read low 0.986 | S. cerevisiae deletion strains, locus YPR163C, strain tif3, active compounds read low 0.985 | S. cerevisiae deletion strains, locus YPR167C, strain met16, active compounds read low 0.97 | S. cerevisiae deletion strains, strain wtn01, active compounds read low 1 | S. cerevisiae strains, strain wild type, active compounds read low 0.995
